A selection: hits, their analogues and other compounds. The true share with any hit is near 4.6%.
HSF-1 act = increases HSF-1 driven luciferase reporter signal; activation, % at 9 µM; actives 1.7% (n = 300,000); NIH3T3-HGL HSF-1 luciferase reporter, MG132, 8 h; 100% = twice DMSO control signal;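 active means mean replicate activation of at least 50% with a set share of replicates each reaching 50%; inconclusive means only one of those two conditions met; inactive means mean below 50% and too few replicates reaching it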;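 further: 0% = median of the neutral control wells and 100% = twice that signal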
AHR act = activates the human aryl hydrocarbon receptor; AHR-responsive luciferase reporter cells, luminescence; activation, % at 5 µM; actives 2.5% (n = 320,000); in the data active means activation above about 47%;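 further: 0% = vehicle wells and 100% = reference agonist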
HSF1 inh = HSF1 inhibition. actives 0.77% (n = 300,000). NIH3T3-HGL HSE-luciferase, MG132-induced, luminescence 8 h; hits give low values. activity change, negative = inhibition, % at 7.5 µM (by protocol);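 active means more than half of replicate wells show activity change below -50%, luminescence cut by over half; inconclusive means some wells, but at most half, below -50%; inactive means no replicate well below -50%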;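 further: luciferase reports HSF-1 transcriptional activity via heat shock element; 0% = median of DMSO wells and -100% = zero luminescence signal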
FXN GAA850 act = activators of GAA850 frataxin (FXN) promoter. HEK293 lucGAA850 FXN promoter luciferase reporter, 24 h; percent of 10 µM SAHA response. activation, % at 6 µM. actives 0.56% (n = 360,000). AID 540364;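 active means activation above the average of all compounds screened plus 3 SD, cutoff fixed separately per campaign, cut at about 7.5% in these data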;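 further: 0% = DMSO wells and 100% = 10 µM SAHA wells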
GAA30 counter = counter-screen for GAA850 frataxin promoter activators: GAA30 promoter activation. shares compounds with FXN GAA850 act. HEK293 lucGAA30 FXN promoter luciferase, 24 h; DMSO = 0%, 5 µM ipriflavone = 100%. activation, % at 6 µM. actives 66% (n = 1,900). AID 588350;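 active means mean activation above the mean of solvent-only control wells plus 3 SD, cut at about 22% in these data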;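 further: counterscreen of GAA850 promoter hits where activity marks nonselective or luminescence artifacts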
GAA850 confirm = GAA850 FXN promoter activation confirmation. shares compounds with FXN GAA850 act. HEK293 lucGAA850 FXN promoter luciferase reporter, 24 h; 100% = activation by SAHA. activation, % at 6 µM. actives 86% (n = 1,900);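 active means mean activation above a set limit taken from the primary screen, cut at about 8% in these data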;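 further: 0% = DMSO wells and 100% = 10 µM SAHA wells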
* marks the source's active call; other numbers are inactive results; ? = inconclusive; · = no result shown.

SMILES	HSF-1 act	AHR act	HSF1 inh	FXN GAA850 act	GAA30 counter	GAA850 confirm
CC1Cc2ccccc2N1C(=O)CN1C(=O)NC(C)(c2ccc3c(c2)OCCO3)C1=O (stereo unspecified)	-6	-1	-3	0	·	·
COc1cc2c(cc1OC)/C(=C/C(=O)c1ccccc1)NCC2	-11	14	-4	8.5*	29*	15*
CC[C@@]12C(=O)N(c3cccc(F)c3)C(=O)N1[C@H](c1ccc(OC)cc1)[C@@H]1C(=O)N(C(C)(C)C)C(=O)[C@@H]12	-9	-1	1	11*	43*	18*
Cc1nn(-c2ccccc2)c(C)c1/C=N/N1CCN(c2ccccn2)CC1	9	0	1	0	·	·
Fc1ccccc1N1CCN(C(c2ccccn2)c2nnnn2C2CCCCC2)CC1 (stereo unspecified)	1	-2	2	0	·	·
CC(=O)Nc1cccc(OCC(=O)Nc2sccc2C(N)=O)c1	18	25	11	9.8*	109*	36*
COc1cc(C(=O)NCC(C)C)c([N+](=O)[O-])cc1OC	8	-2	-6	-1	·	·
O=C1Nc2ccc(S(=O)(=O)N3CCCCCC3)c3cccc1c23	19	4	1	1	·	·
COC(=O)C1=C(C)N=C2SCCC(=O)N2C1/C=C/c1ccccc1 (stereo unspecified)	40	-2	12	8.0*	6	5
Cc1ccc([N+](=O)[O-])cc1N/C=C/C(=O)c1ccco1	38	17	11	9.3*	27*	25*
O/N=C(/CCc1ccccc1)c1ccc2c(c1)OCCO2	55*	10	22	8.0*	117*	33*
O=C(Nc1nc2ccccc2[nH]1)C1CCCC1	19	17	15	10*	86*	26*
COC(=O)c1nn(-c2ccccc2)c(Cl)c1/C=N/OCc1ccc(Cl)cc1Cl	-6	-1	3	0	·	·
CC(O)(c1cccc(F)c1)c1nc(-c2ccncc2)cs1 (stereo unspecified)	·	·	·	1	·	·
Oc1ccc(-c2cn3ccccc3n2)cc1O	15	2	14	8.9*	109*	33*
O=C(Nc1ccc(Cl)cc1C(F)(F)F)c1ccc(Cl)cc1	16	0	-1	3	·	·
CC(C)Cn1c(=O)[nH]c(=O)c2c(C(F)(F)F)cc(-c3ccccc3)nc21	·	2	·	7.7*	-4	16*
O=S1(=O)CC/C(=N\O)c2ccccc21	-17	-4	-9	-2	·	·
CCc1ccc(OCc2ccc(C(=O)OC)o2)cc1	41	4	28	7.6*	78*	28*
COc1ccc2sc(-c3ccc(SC)cc3)c(C#CC(C)(C)O)c2c1	·	41	·	7.8*	37*	26*
O=C(Nc1nc(-c2ccc3c(c2)Cc2ccccc2-3)cs1)c1ccccc1	5	-1	-3	0	·	·
Nc1cccc2nc3ccccc3cc12	17	22	14	19*	-14	101*
C/C(=N\O)c1sc(-c2ccccc2)nc1C	72*	·	41	8.1*	123*	34*
COc1cc(CNc2ccc3[nH]c(=O)[nH]c3c2)ccc1OCc1ccccc1Cl	43	1	8	7.9*	36*	20*
CCc1nccn1Cc1cc(C=O)ccc1OC	-9	1	-1	0	·	·
Cc1n[nH]c(C)c1NC(=O)c1cc([N+](=O)[O-])ccc1Cl	5	-1	-8	1	·	·

From PubChem
